Assay [1] is described as follows: Nuclear factor erythroid 2-related factor 2/antioxidant responsive element (Nrf2/ARE) small molecule agonists: qHTS cell viability counter screen in human keratinocytes (AID 1919968; active means well fitted curve in the direction sought with a large enough effect in the repeat runs; an effect the other way counts as inactive or inconclusive; further: nearly all actives have a fitted effect of over 55% in size). The gist of the method: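 Fluorescence read-out from CellTiter-Fluor after 1 h at 37 C. Wells held HaCaT-derived ARE-luciferase reporter cells (1,500/well) treated 23 h with DMSO-dissolved compounds. Run in the same wells as the luciferase agonist read.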

A short description of assay [2]: Nuclear factor erythroid 2-related factor 2/antioxidant responsive element (Nrf2/ARE) small molecule agonists: luciferase reporter gene qHTS assay in human keratinocytes (AID 1919969). Further: nearly all actives have a fitted effect of over 35% in size.
Assay [3] addresses Gonadotropin-releasing hormone receptor (Homo sapiens) (UniProt P30968). Put plainly: Human gonadotropin-releasing hormone receptor (GnRHR) small molecule agonists, calcium flux assay in GnRHR-HEK293 cells (AID 1920063). Further: nearly all actives have a fitted effect of over 35% in size. The gist of the method: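 Calcium-dye fluorescence, Ex/Em=480/540, recorded every 1 sec over 3 min after compound addition to GnRHR-HEK293 cells. Cells had been seeded 18 hours earlier and dye-loaded for 1 hour at 37 C. Fifteen concentrations, triplicates.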

Assay [4] has as its target KiSS-1 receptor (Homo sapiens) (UniProt Q969F8). Put plainly: Human kisspeptin (KISS1R) small molecule agonists, calcium flux assay in KISS1R-HEK293 cells (AID 1920064; active means well fitted curve in the direction sought with a large enough effect in the repeat runs; an effect the other way counts as inactive or inconclusive). The gist of the method: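 Calcium flux read-out: kinetic fluorescence at Ex/Em=480/540, 1 s intervals over 3 min, after pin-tool compound addition to dye-loaded KISS1R-HEK293 cells. Fifteen concentrations, triplicates.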

The nature of assay [5]: G protein-coupled receptor (GPCR) small molecule agonists, calcium flux assay: HEK293 wild type cell line counter screen (AID 1920065). The gist of the method:
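Agonist mode; 18 h seeding at 37 C, 1 h dye load at 37 C; compounds pinned from DMSO, ATP as positive control; kinetic fluorescence 480/540 nm, 3 min, 1 s reads; 15 concentrations, triplicate.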

Assay [6] is described as follows: p53 small molecule agonists, cell-based qHTS assay with human liver microsomes (AID 1963577).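 Further: p53 response element beta-lactamase reporter cells with liver microsomes plus NADPH.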 The essentials:
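Steps: plate p53RE-bla cells, incubate 5 h at 37 C; add compound in DMSO; add microsomes (0.5 mg/mL final) and NADPH (0.5 mg/mL final); incubate 16 h at 37 C; add LiveBLAzer, 2 h RT; read fluorescence.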

A short description of assay [7]: p53 small molecule agonists, cell-based qHTS assay with rat liver microsomes (AID 1963578). The essentials:
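Metabolic activation is supplied by rat liver microsomes with NADPH (each 0.5 mg/mL final). p53RE-bla cells incubate with compound 16 h at 37 C; reporter activity is measured by LiveBLAzer fluorescence.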

Assay [8] in a line: p53 small molecule agonists, cell-based qHTS assay with rat liver microsomes: qHTS cell viability counter screen (AID 1963580). Further: nearly all actives have a fitted effect of over 45% in size. The essentials:
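Cytotoxicity counter screen: intracellular ATP read by CellTiter-Glo luminescence in the p53 reporter wells. HCT-116 p53RE-bla cells were treated for 16 h at 37 C alongside rat liver microsomes and NADPH, each 0.5 mg/mL final.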

Assay [9] is described as follows: p53 small molecule agonists, cell-based qHTS assay: qHTS cell viability counter screen (AID 1963581). Further: nearly all actives have a fitted effect of over 45% in size. The gist of the method: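 Cytotoxicity read-out: ATP-based luminescence (CellTiter-Glo, 30 min RT) measured in the same wells as the p53 reporter assay, HCT-116 p53RE-bla cells, 16 h compound exposure at 37 C.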
Assay [10] in a line: p53 small molecule agonists, cell-based qHTS assay (AID 1963582; active means well fitted activation curve with a large enough effect in the signal ratio in the repeat runs, not every such curve was filed as active; the % refers to the signal ratio). The gist of the method:
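Fluorescence intensity read-out of a beta-lactamase reporter under a p53 response element. Cells were exposed to DMSO-dissolved compounds for 16 h at 37 C, then developed with FRET substrate for 2 h at RT.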

Assay [11] has as its target 5-hydroxytryptamine receptor 2A (Homo sapiens) (UniProt P28223). Put plainly: 5-hydroxytryptamine receptor 2A (HTR2A) small molecule agonists, cell-based qHTS assay (AID 1963587). Further: nearly all actives have a fitted effect of over 30% in size. The essentials:
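Kinetic calcium-flux fluorescence (2 min, 1 sec intervals) after compound addition in agonist mode. HTR2A-CHO cells were cultured 18 h, then dye-loaded 1 h at 37 C.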

The target in assay [12] is Muscarinic acetylcholine receptor M1 (Homo sapiens) (UniProt P11229). Nature of the assay: Cholinergic receptor muscarinic 1 (CHRM1) small molecule antagonists, cell-based qHTS assay (AID 1963588). Further: nearly all actives have a fitted effect of over 40% in size. Further: potency means the concentration at half of the fitted maximal effect. The essentials: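 Compounds were tested at 15 concentrations in three independent runs. Dye-loaded CHRM1-CHO cells were exposed 5 min at room temperature before stimulation by acetylcholine added at 50nM. Intracellular calcium was read kinetically on FDSS for 3 min.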

For assay [13] the target is unchanged. Put plainly: Cholinergic receptor muscarinic 1 (CHRM1) small molecule agonists, cell-based qHTS assay (AID 1963589). Further: nearly all actives have a fitted effect of over 35% in size. The essentials: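 Calcium flux read-out: kinetic fluorescence at 1 sec intervals after pin-tool compound addition to dye-loaded CHRM1-CHO cells (human M1). Agonist mode; 15 concentrations tested in triplicate independent runs.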
Assay [14] is described as follows: cAMP Responsive Elements (CRE) small molecule agonists, cell-based qHTS assay (AID 1963590). The essentials:
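Beta-lactamase reporter readout: LiveBLAzer B/G FRET substrate, 2 h at room temperature, added after 3 h compound treatment of CRE-bla HEK 293T cells at 37 C/5% CO2.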

A short description of assay [15]: cAMP Responsive Elements (CRE) small molecule antagonists, cell-based qHTS assay (AID 1963591; active means well fitted inhibition curve with a large enough effect in the signal ratio in the repeat runs, not every such curve was filed as active; the % refers to the signal ratio). The gist of the method: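 HEK293T CRE-bla; 18 h preincubation; compound pin-transfer; NKH477 0.25 uM final, 3 h, 37 C; LiveBLAzer FRET substrate 2 h RT.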
Assay [16] addresses Beta-2 adrenergic receptor (Homo sapiens) (UniProt P07550). Nature of the assay: Adrenergic beta2 receptor (ADRB2) small molecule antagonists, cell-based qHTS assay (AID 1963592). Further: series mostly up to about 92 µM; nearly all actives have a fitted effect of over 50% in size. The essentials: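 Assay format: CHO-ADRB2 cells, 18-20hr seeding at 37C/5% CO2, then compound plus 1nM isoproterenol agonist mix for 0.5hr RT. Homogeneous time-resolved fluorescence cAMP detection after 1hr, expressed as 665/615 nm ratio.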

The target of assay [17] is D(2) dopamine receptor (Homo sapiens) (UniProt P14416). Put plainly: Dopamine D2 receptor (DRD2) small molecule agonists, cell-based qHTS assay (AID 1963594). Further: nearly all actives have a fitted effect of over 35% in size. The gist of the method:
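cAMP accumulation in DRD2-HEK293 cells measured by HTRF after 1 h detection; compounds added 10 min before NKH477 (200nM […]) forskolin-analogue stimulation, 30 min at room temperature, with Ro20-1724 present at 0.1 mM final.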

Assay [18] shares this target. Put plainly: Dopamine D2 receptor (DRD2) small molecule antagonists, cell-based qHTS assay (AID 1963595; active means well fitted inhibition curve with a large enough effect in the signal ratio in the repeat runs, with a control signal flat; the % refers to the signal ratio). The essentials:
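In this cell-based antagonist screen, compounds act for 10 min at room temperature before a 30 min challenge with 12 nM quinpirole and 200 nM NKH477. cAMP is quantified by HTRF competition in DRD2-HEK293 cells containing 0.1 mM Ro20-1724.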

In assay [19] the target is 5-hydroxytryptamine receptor 2A (Homo sapiens) (UniProt P28223). Put plainly: 5-hydroxytryptamine receptor 2A (HTR2A) small molecule antagonists, cell-based qHTS assay (AID 1963586). Further: nearly all actives have a fitted effect of over 45% in size. The essentials: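 CHO cells stably expressing human HTR2A were plated for 18 h at 37 C, then loaded with calcium dye for 1 h. Compounds were preincubated 5 min at room temperature before DOI (4 nM solution) was added. Kinetic fluorescence was read for 3 min.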

Assay [20] deals with Beta-2 adrenergic receptor (Homo sapiens) (UniProt P07550). Nature of the assay: Adrenergic beta2 receptor (ADRB2) small molecule agonists, cell-based qHTS assay (AID 1963593).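 Further: CHO cells stably overexpressing human ADRB2.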 The essentials:
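CHO cells stably over-expressing ADRB2 were plated overnight at 37C, then dosed with compounds plus a stimulation mix containing 100uM IBMX and 25uM Ro-20-1724 for 0.5hr at room temperature. cAMP was measured by HTRF competition, 1hr.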

The structures appear in SMILES notation. A number with no mark means an inactive call. Results filed as inconclusive are left out. Active and inactive are the calls of the source. Unless noted, the call rests on the fitted dose curve.

Beta-2 adrenergic receptor (Homo sapiens), sequence (P07550 whole entry, looked up): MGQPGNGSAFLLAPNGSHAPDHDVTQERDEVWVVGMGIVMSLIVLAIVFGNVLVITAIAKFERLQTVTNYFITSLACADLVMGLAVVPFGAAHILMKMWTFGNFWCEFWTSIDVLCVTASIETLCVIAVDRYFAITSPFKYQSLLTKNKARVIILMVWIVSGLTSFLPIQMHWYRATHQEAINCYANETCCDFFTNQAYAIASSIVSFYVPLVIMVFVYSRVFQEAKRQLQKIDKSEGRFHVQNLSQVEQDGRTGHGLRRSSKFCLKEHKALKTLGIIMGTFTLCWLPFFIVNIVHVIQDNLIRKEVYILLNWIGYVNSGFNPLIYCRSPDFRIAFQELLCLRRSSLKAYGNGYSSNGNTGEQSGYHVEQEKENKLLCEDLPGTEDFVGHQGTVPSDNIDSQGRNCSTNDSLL
5-hydroxytryptamine receptor 2A (Homo sapiens), sequence (P28223 whole entry, looked up): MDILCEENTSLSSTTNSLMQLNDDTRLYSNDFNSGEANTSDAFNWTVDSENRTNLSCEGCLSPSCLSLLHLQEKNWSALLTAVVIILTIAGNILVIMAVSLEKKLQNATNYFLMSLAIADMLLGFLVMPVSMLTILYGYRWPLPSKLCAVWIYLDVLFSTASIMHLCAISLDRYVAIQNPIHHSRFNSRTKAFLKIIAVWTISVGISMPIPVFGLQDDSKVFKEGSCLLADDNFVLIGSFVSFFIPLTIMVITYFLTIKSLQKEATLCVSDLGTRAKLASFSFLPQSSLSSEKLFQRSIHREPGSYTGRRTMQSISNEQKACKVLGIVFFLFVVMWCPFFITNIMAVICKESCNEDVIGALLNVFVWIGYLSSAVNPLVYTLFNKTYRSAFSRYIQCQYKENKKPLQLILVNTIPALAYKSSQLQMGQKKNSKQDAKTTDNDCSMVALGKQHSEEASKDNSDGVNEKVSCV
KiSS-1 receptor (Homo sapiens), sequence (Q969F8 whole entry, looked up): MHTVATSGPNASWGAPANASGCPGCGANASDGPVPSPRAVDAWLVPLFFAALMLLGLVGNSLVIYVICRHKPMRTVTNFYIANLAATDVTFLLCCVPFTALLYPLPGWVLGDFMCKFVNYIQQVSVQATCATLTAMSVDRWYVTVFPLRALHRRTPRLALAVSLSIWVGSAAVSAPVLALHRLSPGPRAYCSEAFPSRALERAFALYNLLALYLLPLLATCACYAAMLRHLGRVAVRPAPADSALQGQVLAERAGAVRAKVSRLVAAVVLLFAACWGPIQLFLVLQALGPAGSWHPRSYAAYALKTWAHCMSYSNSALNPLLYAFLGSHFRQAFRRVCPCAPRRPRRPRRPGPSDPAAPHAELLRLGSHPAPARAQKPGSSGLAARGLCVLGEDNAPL
Muscarinic acetylcholine receptor M1 (Homo sapiens), sequence (P11229 whole entry, looked up): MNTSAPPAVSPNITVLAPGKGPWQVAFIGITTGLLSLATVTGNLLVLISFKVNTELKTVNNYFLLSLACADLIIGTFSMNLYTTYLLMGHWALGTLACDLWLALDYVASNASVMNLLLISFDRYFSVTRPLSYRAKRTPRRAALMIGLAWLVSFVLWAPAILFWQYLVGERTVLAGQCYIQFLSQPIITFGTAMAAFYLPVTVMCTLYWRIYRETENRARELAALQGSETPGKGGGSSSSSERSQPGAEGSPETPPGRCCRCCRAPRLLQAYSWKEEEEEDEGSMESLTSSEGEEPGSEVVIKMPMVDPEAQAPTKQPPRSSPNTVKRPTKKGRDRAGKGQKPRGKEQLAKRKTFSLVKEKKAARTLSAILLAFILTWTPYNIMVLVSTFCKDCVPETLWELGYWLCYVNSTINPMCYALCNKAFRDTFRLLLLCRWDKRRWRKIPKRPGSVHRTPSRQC
Gonadotropin-releasing hormone receptor (Homo sapiens), sequence (P30968 whole entry, looked up): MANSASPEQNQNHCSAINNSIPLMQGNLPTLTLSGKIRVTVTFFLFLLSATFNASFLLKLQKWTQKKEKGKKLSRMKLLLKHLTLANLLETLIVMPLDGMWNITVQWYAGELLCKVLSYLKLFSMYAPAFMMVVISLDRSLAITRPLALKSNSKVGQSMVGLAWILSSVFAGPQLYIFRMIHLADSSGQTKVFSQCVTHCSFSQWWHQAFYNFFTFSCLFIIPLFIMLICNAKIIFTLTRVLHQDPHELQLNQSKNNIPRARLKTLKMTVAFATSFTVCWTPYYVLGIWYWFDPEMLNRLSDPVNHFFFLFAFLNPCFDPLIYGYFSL
D(2) dopamine receptor (Homo sapiens), sequence (P14416 whole entry, looked up): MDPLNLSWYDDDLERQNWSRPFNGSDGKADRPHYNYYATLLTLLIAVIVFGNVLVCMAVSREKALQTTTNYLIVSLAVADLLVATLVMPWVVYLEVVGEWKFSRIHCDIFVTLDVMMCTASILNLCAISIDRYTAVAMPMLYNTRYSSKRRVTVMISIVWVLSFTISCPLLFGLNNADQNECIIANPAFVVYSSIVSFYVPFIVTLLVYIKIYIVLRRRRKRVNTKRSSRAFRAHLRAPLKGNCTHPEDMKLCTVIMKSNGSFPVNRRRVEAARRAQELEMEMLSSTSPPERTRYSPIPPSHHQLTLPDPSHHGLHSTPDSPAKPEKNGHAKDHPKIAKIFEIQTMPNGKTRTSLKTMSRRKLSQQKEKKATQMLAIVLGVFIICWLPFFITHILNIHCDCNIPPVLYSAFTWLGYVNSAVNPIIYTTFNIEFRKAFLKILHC

On to `O=C(CO)[C@@H](O)[C@H](O)[C@H](O)CO`, for which the Potency entry in assay [1], in assay [2], in assay [3], in [6], in assay [7] and in [8] was “inactive” throughout. Moreover, the Potency result in assay [9], in assay [10], in assay [11], in assay [12], in [13] and in assay [14] was “inactive” in each case. The Potency result in assay [15], in assay [16], in [17] and in assay [18] was “inactive” each time. In addition, the outcome in assay [4] and in assay [5] was inactive.
Regarding `CCCCCCCC[Si](OCC)(OCC)OCC`, the Potency entry in [1], in assay [2], in [3], in assay [6], in assay [7] and in assay [8] was “inactive” in each case. Moreover, the Potency result in [9], in [19], in assay [11], in [13], in assay [14] and in [15] was “inactive” throughout. Moreover, the Potency result in assay [16], in assay [17] and in assay [18] was “inactive” throughout. Also, the result in [4] and in [5] was inactive.
Take `NC(=O)c1cn(Cc2c(F)cccc2F)nn1`: the Potency entry in assay [1], in assay [2], in [3], in assay [6], in assay [7] and in assay [8] was “inactive” in each case. For the same compound, the Potency entry in [9], in assay [10], in assay [11], in [12], in [13] and in assay [14] was “inactive” throughout. The Potency result in [15], in assay [16], in [20], in [17] and in assay [18] was “inactive” throughout. Also, the outcome in [4] and in [5] was inactive.
Turning to `C=C(C)C(=O)OCC1CCCO1` (stereo not given), the Potency result in assay [1], in assay [2], in assay [3], in assay [6], in assay [7] and in [8] was “inactive” throughout. The Potency entry in [9], in assay [10], in assay [19], in [12], in [13] and in assay [14] was “inactive” each time. The Potency result in assay [15], in assay [16], in assay [20], in assay [17] and in assay [18] was “inactive” each time. The result in assay [4] and in assay [5] was inactive.
Turning to `CCN(CC)CCOCCOC(=O)C1(c2ccccc2)CCCC1`, the Potency entry in assay [1], in [2], in assay [3], in assay [6], in assay [7] and in [8] was “inactive” each time. Further, the Potency result in [9], in assay [10], in assay [11], in [13], in assay [15] and in assay [20] was “inactive” throughout. Besides, the Potency result in assay [17] and in [18] was “inactive” in each case. The outcome in [4] and in [5] was inactive. The Potency in assay [12] is 130 nM (active).
As for `CCCCCCCCCCCC`, the Potency entry in assay [1], in assay [2], in assay [3], in assay [6], in assay [7] and in assay [8] was “inactive” throughout. The Potency entry in assay [9], in [19], in assay [11], in [12], in assay [14] and in assay [15] was “inactive” in each case. For the same compound, in [18], the Potency entry was “inactive”. For the same compound, the result in assay [4] and in assay [5] was inactive.

(Values after PubChem BioAssay (Tox21).)
